Screens deposited in PubChem by Sanford-Burnham Center for Chemical Genomics.
The list is not random: actives were taken first. Their share in the collection is about 4%.
TWEAK-Fn14 inh: inhibitors of TWEAK-Fn14 signaling, primary screen, luciferase reporter cells, uHTS; TWEAK-stimulated Fn14 reporter cells, luciferase luminescence, 8 h; inhibition, % at 10 µM; 360,000 compounds, 2% hits; AID 1159606, 2016; in the data active = inhibition above about 50%
CF NFkB inh: inhibitors of PAF-induced NF-kB signaling, primary screen, cell-based, GFP fluorescence, uHTS; inhibition, % at 5 µM; AID 588850, 2011; KKLEB NF-kB-GFP reporter, GFP fluorescence overnight; 360,000 compounds, 0.86% hits;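 active = at least 50% inhibition at 5 µM, scaled per plate between neutral and stimulator controls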;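 also: PAF is a Pseudomonas aeruginosa culture filtrate used as stimulus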
KKLEB cytotox: cytotoxicity in KKLEB CF airway cells, primary screen, cytotoxicity control for CF NF-kB inhibitor project, cell-based, uHTS, fluorescence assay plates. KKLEB CF airway cells viability, ATPlite luminescence, overnight; active compounds read low; cells stimulated with P. aeruginosa culture filtrate. activity change (cytotoxicity), % at 5 µM. 360,000 compounds, 0.36% hits. AID 602141, 2011;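 active = corrected activity change at or below -50% at 5 µM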
Peg3 prom inh: Peg3 promoter-driven luciferase inhibitors, primary screen, cell-based, HeLa, luciferase luminescence; HeLa PEG-Prom luciferase reporter, overnight; inhibition, % at 20 µM; 360,000 compounds, 1.7% hits; AID 588405, 2011;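 active = inhibition of at least 50% at 20 µM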
TROY NFkB inh: inhibitors of TROY-driven NF-kB signaling, primary screen, Q293 LMP1-TROYcd cells, NF-kB luciferase, uHTS. AID 1347056, 2019. Q293 LMP1-TROYcd NF-kB luciferase reporter, 4 h. inhibition, % at 10 µM. 360,000 compounds, 0.98% hits;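 active = compounds whose plate-normalised and pattern-corrected inhibition of the luciferase reporter signal at the single screening dose is 50% or more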
HIF-2a inh: HIF-2a reporter inhibitors, primary screen, luminescence, 786-0 RCC cells; inhibition, % at 18.8 µM; 360,000 compounds, 0.72% hits; 786-0 RCC cells HIF-2a reporter, luciferase luminescence, overnight;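 active = inhibition of the luminescence signal of 40% or more relative to plate controls, in a single-dose primary screen at 18.75 µM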
Hits are given with their value; n = inactive; x = not tested or not shown.

SMILES | TWEAK-Fn14 inh | CF NFkB inh | KKLEB cytotox | Peg3 prom inh | TROY NFkB inh | HIF-2a inh
Cc1ncc([N+](=O)[O-])n1Cc1cccc(F)c1 | 69.7 | n | n | n | n | n
CCOC(=O)c1ccc(NC(=O)c2nc[nH]c2C(=O)NCCCCCNC(=O)OC(C)(C)C)cc1 | n | n | n | 70 | n | n
C=CCn1c(C)cc(C(=O)CSc2nnc3c(Cl)cc(Cl)cn23)c1C | n | n | -69.7 | n | n | n
O=C1NC2(NN1c1ccccc1)C1CC3CC(C1)CC2C3 (stereo not given) | 88.2 | n | n | n | x | n
COc1ccc(CN2CCc3c([nH]c4ccccc34)C2)c(OC)c1C | n | n | n | n | n | n
NS(=O)(=O)c1cccc(NC(=O)c2cc(=O)c3ccccc3o2)c1 | n | n | n | n | n | n
CN(C)CCN=Cc1c(O)n(-c2ccc(S(=O)(=O)N3CCOCC3)cc2)c(=O)c2ccccc12 | n | n | n | n | n | n
C/C(=N\NC(=O)c1ccccc1OCc1ccc(F)cc1)c1ccccn1 | n | n | n | 50.4 | n | n
CC(CC(=O)N1CCc2ccccc21)S(=O)(=O)c1ccc2c(c1)NC(=O)CO2 (stereo not given) | n | n | n | n | n | n
CC(C)Cc1nc2sc3c(NCc4ccco4)ncnc3c2c2c1COC(C)(C)C2 | 52 | n | n | n | n | n
COc1cc(/C=C/C(=O)c2c(O)ccc3c(C)cc(=O)oc23)ccc1O | n | n | n | n | n | n
COC1=C(Nc2ccccc2)C(=O)c2ccccc2C1=O | n | 50.3 | n | n | n | n
O=C1C2Sc3[nH]c(=O)sc3C(c3ccccc3)C2C(=O)N1c1ccccc1 (stereo not given) | 89 | n | n | n | n | n
CCCCCCc1cc2cc(S(=O)(=O)c3ccc(Cl)cc3)c(=O)oc2cc1O | n | n | n | n | 53 | n
COc1ccccc1CNC(=O)c1oc2ccc(S(=O)(=O)N3CCOCC3)cc2c1C | 52.1 | n | n | n | n | n
CCCCn1c(NC(=O)c2ccccc2)c(C#N)c2nc3ccccc3nc21 | 64 | n | n | n | 68 | n
CCN(CC(=O)Nc1c(F)cccc1F)C(=O)C1CCN(c2ncnc3sc(C)c(C)c23)CC1 | n | n | n | n | n | n
CCN(CC(=O)Nc1c(F)cccc1F)C(=O)c1ccc(N2CCCC2=O)cc1 | n | n | n | n | n | n
O=C(CN1C(=O)/C(=C2\SC(=S)N(C3CCS(=O)(=O)C3)C2=O)c2ccccc21)Nc1ccccc1 (stereo not given) | n | 53 | n | n | n | n
COc1ccc(NC(=O)c2cnn(-c3ccccc3)c2C)cc1 | 50 | n | n | n | n | n
CC(=O)N1CCOc2ccc(S(=O)(=O)NC[C@H]3O[C@@H](n4ccc(=O)[nH]c4=O)[C@H](O)[C@@H]3O)cc21 | n | n | n | n | n | n
CCN1CCN(Cc2ccc(NC(=O)Nc3ccccc3)cc2)CC1 | 60 | n | n | n | 53 | n
O=C(NCCc1ccccc1)c1cccc(N2CCCC2=O)c1 | 82.7 | n | n | n | 61.9 | n
COc1ccc(/C(O)=C2/C(=O)C(=O)N(Cc3ccco3)C2c2cccs2)cc1 (stereo not given) | n | n | n | n | n | n
COC(=O)c1cc(S(=O)(=O)NCCc2ccc(C)cc2)c[nH]1 | n | n | n | n | n | n
SMILES | TWEAK-Fn14 inh | CF NFkB inh | KKLEB cytotox | Peg3 prom inh | TROY NFkB inh | HIF-2a inh
CC(C)=CCC/C(C)=C/CNC(=O)C[C@H]1C[C@H](C(=O)N(C(C)C)C(C)C)[C@@]2(C)c3[nH]c4ccc(Cl)cc4c3CCN2C1=O | 56 | n | n | n | n | n
COc1ccc(C2CC(c3c(O)cc(C)oc3=O)=NCCS2)c(OC)c1 (stereo not given) | n | n | n | n | n | n
O=C(N/N=C/c1ccc(O)cc1)Nc1cccc2nsnc12 | 63 | 69 | n | n | n | n
COc1cc(-n2c(C)nc3ncn(-c4ccccc4)c3c2=O)cc(OC)c1OC | n | n | n | n | n | n
CCN(CC)CCNC(=O)c1ccc(NC(=O)c2cn(-c3ccc(F)cc3)nc2-c2cccc(OC)c2)cc1 | n | n | n | 101 | n | n
CC(=O)n1cc(CO)c2ccccc21 | n | n | n | n | n | n
O=C(COC(=O)c1ccc(F)c(S(=O)(=O)N2CCOCC2)c1)NCc1ccccc1 | n | n | n | n | n | n
Cc1cccc(C(=O)Nc2ncc(CN3CCOCC3)s2)c1 | 66 | n | n | n | n | n
FC(F)Oc1ccc(NC(=S)NCc2ccccc2)cc1 | n | n | n | n | n | n
COCCCN1CCN(C2Cc3ccccc3Sc3ccc(Cl)cc32)CC1 (stereo not given) | n | n | n | n | n | n
CC(=O)c1c(C)[nH]c(C(=O)OCC(=O)Nc2cccc(S(=O)(=O)N3CCCC3)c2)c1C | 65 | n | n | n | n | n
COc1cccc(CNc2nc3cc(-c4ccccc4)sc3c(=O)n2C)c1 | n | n | n | n | n | n
Cc1ccc(C(C)C)c(OCCNC(=O)c2cncc(Br)c2)c1 | n | n | n | n | n | n
CCCn1c(NC(=O)c2ccc(Cl)c(S(=O)(=O)N3CCCC3)c2)nc2ccccc21 | 60 | n | n | 53 | n | n
O=C(NCCCN1CCOCC1)C(=O)N/N=C/c1c2ccccc2cc2ccccc12 | n | n | n | 70.4 | n | n
O=C(N/N=C/c1ccc(-c2cccc(C(F)(F)F)c2)o1)c1ccccc1Br | 59.0 | n | n | n | 65.5 | n
COC(=O)[C@@]12C[C@@H](CC(=O)N3CCN(C(=O)C4CC4)CC3)C(=O)N(Cc3ccco3)C1=CCC(C)(C)C2 | x | x | x | x | x | n
CC(=O)OCC(=O)[C@@]12OC3(CCCC3)O[C@@H]1C[C@H]1[C@@H]3CCC4=CC(=O)C=C[C@]4(C)[C@@]3(F)[C@@H](O)C[C@@]12C | n | 82 | n | n | n | n
COC(=O)COc1ccc(S(=O)(=O)N2CCOCC2)cc1C | n | n | n | n | n | n
CC(O)(c1ccc(F)c(F)c1)c1nc(-c2ccc(S(C)(=O)=O)cc2)cs1 (stereo not given) | n | n | n | n | n | n
COCCn1c(C)cc(C(=O)Cn2nc(C(=O)O)c3ccccc3c2=O)c1C | 69 | n | n | n | n | n
COc1ccc(N2C(=O)C(Cl)=C(Oc3cccc(OC)c3)C2=O)cc1 | n | n | n | 107 | n | 93
CSc1ncc(Cl)c(C(=O)Nc2cccc(Cl)c2)n1 | n | n | n | n | n | n
N#Cc1c(N)n(CCOC(=O)c2cccc([N+](=O)[O-])c2)c2nc3ccccc3nc12 | n | n | n | n | n | n
COc1c(Br)cc([N+](=O)[O-])c(OC)c1C(=O)NC(=O)Nc1c(Cl)cccc1Cl | n | n | n | n | n | n
C[C@H](O)[C@@H]1C(=O)N2CCc3c([nH]c4ccccc34)[C@@H]2C[C@@H]1N(C)C(=O)c1cc(Cl)cc(Cl)c1 | n | n | n | n | n | n
CCOc1cc(C(=O)Nc2cccnc2)cc(OCC)c1OCC | n | n | n | n | 52 | n
